Our source for the growth values is PubChem BioAssay (NCI).

Test systems include SK-MEL-2 melanoma; EKVX NSCLC; SN12C renal; TK-10 renal; ACHN renal; CAKI-1 renal; A498 renal; CCRF-CEM leukemia; MOLT-4 leukemia; UO-31 renal.
What all share (experiment): NCI-60 one-dose screen, 48 h (100 = growth as untreated, 0 = no growth, -100 = all killed)
Common to all, as to details: 10 µM unless noted

This is part of a sample that, as a whole, favours compounds with a hit. Of some 83,000 tested, about 20% had one in any assay.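 Testing used 96-well plates and a 48-hour single-concentration exposure. Example: -40 means 40% of the starting cells died.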 Values without a mark were called inactive. Calls of active or inactive are those of the source. Rule for the calls: active = growth percent below 10; inactive = the rest.

Consider `COc1cc(/C=C/c2cc(/C=C/c3ccc(O)c(OC)c3)n(-c3ccc(Cl)cc3)c(=O)n2)ccc1O`, for which the growth in the experiment on SK-MEL-2 melanoma is 92.6%; in the experiment on EKVX NSCLC, 78.1%; with SN12C renal it was 80.8%; in the experiment on TK-10 renal, 118%; in the experiment with ACHN renal, 83.1%; in the experiment with CAKI-1 renal it was 92.9%. Also, the figures for the growth in the experiment on A498 renal, with CCRF-CEM leukemia and with MOLT-4 leukemia were 102%, 44.2% and 43%, respectively.
As to `Cc1ccc2[nH]cc(-c3nc(-c4cn(C)c5ncccc45)cs3)c2c1`, the growth was 89.4% in the experiment with SK-MEL-2 melanoma; 59.5% in the experiment on EKVX NSCLC; 87.8% in the experiment on SN12C renal; 95% in the experiment on TK-10 renal; 79.6% with ACHN renal; 77.9% in the experiment on CAKI-1 renal. For the same molecule, the growth in the experiment with A498 renal is 72.2%; in the experiment on CCRF-CEM leukemia it was 58.5%; in the experiment on MOLT-4 leukemia, 53.3%.
For the molecule `c1ccc(-c2nc(Nc3ccc(-c4nc5ccccc5[nH]4)cc3)nc(N3CCOCC3)n2)cc1`, the growth in the experiment on SK-MEL-2 melanoma is -52.7% (active); in the experiment with EKVX NSCLC, -66.9% (active); in the experiment on SN12C renal it was -62.8% (active); in the experiment on TK-10 renal it was -58.1% (active); in the experiment with ACHN renal it was -58.9% (active); in the experiment on CAKI-1 renal it was -89.4% (active). Further, the growth with A498 renal is -83.4% (active); in the experiment on CCRF-CEM leukemia it was -15.7% (active); in the experiment on MOLT-4 leukemia it was -37.8% (active).
In the case of `O=C1CNCCN1`, the growth is 106% with SK-MEL-2 melanoma; 101% with EKVX NSCLC; 97.8% in the experiment on SN12C renal; 100% in the experiment on TK-10 renal; 106% in the experiment with ACHN renal; 93.1% in the experiment with CAKI-1 renal. Also, the growth with A498 renal is 98%; in the experiment on CCRF-CEM leukemia, 99.7%; in the experiment on MOLT-4 leukemia, 94%.
Consider `CCN(CC)CCCCCCNc1ccnc2cc(Cl)ccc12`, for which the growth with SK-MEL-2 melanoma is 128%; in the experiment on EKVX NSCLC, 76.5%; in the experiment with SN12C renal, 84.9%; in the experiment on TK-10 renal it was 113%; in the experiment on ACHN renal, 111%; in the experiment on CAKI-1 renal it was 84.2%. For the same molecule, the growth in the experiment on A498 renal was 118%; in the experiment on MOLT-4 leukemia it was 101%.
Take `Brc1ccc2c(c1)c(-c1nc(-c3c[nH]c4ncccc34)cs1)cn2CCCN1CCCCC1`: the growth in the experiment with SK-MEL-2 melanoma is 36.8%; in the experiment on EKVX NSCLC, 50.1%; in the experiment with SN12C renal, 25.3%; in the experiment with TK-10 renal, 76.2%; with A498 renal it was 77%; in the experiment on CCRF-CEM leukemia, -35.5% (active). For the same molecule, the growth in the experiment with MOLT-4 leukemia is -44.6% (active).
As for `Oc1ccc(CCC2CCCC(CCc3ccc(OCCF)cc3)N2)cc1` (configuration not stated), the growth in the experiment on SK-MEL-2 melanoma was 104%; in the experiment with EKVX NSCLC, 105%; in the experiment on SN12C renal, 89.6%; in the experiment on TK-10 renal, 96.7%; in the experiment with ACHN renal, 99.8%; in the experiment on CAKI-1 renal it was 89.2%. Further, the figures for the growth in the experiment with A498 renal and in the experiment on CCRF-CEM leukemia were 96.9% and 88.3%, respectively.
For the molecule `COc1ccccc1CNc1nc(N)nc2[nH]c3ccc(O)cc3c12`, the growth with SK-MEL-2 melanoma is 15.8%; in the experiment on EKVX NSCLC it was 90.4%; in the experiment on SN12C renal, 55.3%; with TK-10 renal, 68.6%; in the experiment with CAKI-1 renal, 80.5%; in the experiment on A498 renal, 28%. The growth with CCRF-CEM leukemia was 44%; with MOLT-4 leukemia, 22.4%.
Turning to `COc1ccc(OCC(CO)N2CCN(c3ccccc3)CC2)cc1` (configuration not stated), the growth in the experiment with SK-MEL-2 melanoma is 106%; in the experiment with EKVX NSCLC, 108%; in the experiment on SN12C renal, 97.2%; in the experiment with ACHN renal it was 104%; in the experiment with CAKI-1 renal it was 90.6%; in the experiment with A498 renal, 108%. Also, the growth in the experiment with CCRF-CEM leukemia was 112%; in the experiment with MOLT-4 leukemia, 116%.
Turning to `Cc1ccc(Sc2sc(-c3ccccc3)nc2[P+](c2ccccc2)(c2ccccc2)c2ccccc2)cc1`, the growth with SK-MEL-2 melanoma was -37.8% (active); in the experiment on EKVX NSCLC, 5.57% (active); with SN12C renal, 6% (active); in the experiment on TK-10 renal, 14.7%; in the experiment on ACHN renal, 6.46% (active); with CAKI-1 renal it was -14.2% (active). Besides, the growth was -43.5% (active) in the experiment on A498 renal, 7.63% (active) with CCRF-CEM leukemia and -48.2% (active) with MOLT-4 leukemia.
For the molecule `COc1ccc(NC(=S)N/N=C/c2ccccc2SSCCC(=O)OC[C@H]2O[C@H](O)[C@H](O)[C@@H](O)[C@@H]2O)cc1`, the growth in the experiment on SK-MEL-2 melanoma was 78.9%; in the experiment with EKVX NSCLC it was 72.9%; in the experiment on SN12C renal, 81.2%; in the experiment on TK-10 renal it was 136%; with ACHN renal, 101%; with A498 renal it was 93.4%. The growth with CCRF-CEM leukemia is 92.4%; with MOLT-4 leukemia it was 65.4%.
As for `C=C1C(=O)O[C@H]2[C@H]1CC/C(Cn1cc(-c3ccc(OC)cc3)nn1)=C\CC[C@@]1(C)O[C@@H]21`, the growth was 61.9% in the experiment on SK-MEL-2 melanoma; 85.4% in the experiment on EKVX NSCLC; 0.315% (active) in the experiment on SN12C renal; -84.1% (active) with TK-10 renal; 6.78% (active) with ACHN renal; -4.52% (active) in the experiment with CAKI-1 renal. For the same molecule, the growth in the experiment on A498 renal was 31.7%; in the experiment with CCRF-CEM leukemia, -32.6% (active); in the experiment with MOLT-4 leukemia it was -32.9% (active).
As to `Cc1cc(N2CCCCC2)nc(N(CCCNc2ccnc3cc(Cl)ccc23)Cc2ccco2)n1`, the growth is 44.8% with SK-MEL-2 melanoma; 39.4% in the experiment with EKVX NSCLC; 36.3% with SN12C renal; 15.6% with UO-31 renal; 38.8% in the experiment on ACHN renal; 46.5% in the experiment with A498 renal. The growth in the experiment with CCRF-CEM leukemia is 19.5%; in the experiment with MOLT-4 leukemia it was 6.82% (active).
In the case of `CCN1CCN(C(=O)[C@]23CCC(C)(C)C[C@H]2C2=CC[C@@H]4[C@@]5(C)CC/C(=N/O)C(C)(C)[C@@H]5CC[C@@]4(C)[C@]2(C)CC3)CC1`, the growth in the experiment on SK-MEL-2 melanoma was 95.6%; in the experiment with EKVX NSCLC it was 58.4%; in the experiment on SN12C renal, 16.2%; in the experiment on TK-10 renal it was 136%; with ACHN renal, 28.4%; in the experiment with CAKI-1 renal it was 54.3%. The growth is 85.2% with A498 renal, 38.3% in the experiment on CCRF-CEM leukemia and 31% in the experiment on MOLT-4 leukemia.
For the molecule `Cc1ccncc1C(=O)O`, the growth is 121% in the experiment on SK-MEL-2 melanoma; 97.5% in the experiment on EKVX NSCLC; 94.6% with SN12C renal; 123% in the experiment on TK-10 renal; 97.2% in the experiment on ACHN renal; 95.9% in the experiment with CAKI-1 renal. The growth was 89% in the experiment with A498 renal, 140% with CCRF-CEM leukemia and 122% in the experiment with MOLT-4 leukemia.
